PubChem BioAssay AID602346 (Broad Institute, 2012)
Screen size: about 340,000 compounds; about 1,200 (0.35%) were called active. Cut-off read from the data, not from the text of the source: active = inhibition above about 50% (passing the limit was not always enough); inconclusive = no clear call, values can overlap the other calls; inactive = below about 31%. The sample as a whole holds a higher share of actives than the screen did.

Assay: HIV Vif self-association inhibitors, primary screen, imaging, HEK293T, single point (AID 602346)
Details: HEK293T cells, Vif self-association by quenched fluorescence, 24 h, at 7.49 µM, active compounds read high

Compound | inhibition
CN(C)c1cccc(NC(=O)c2ccc(-c3ccc(F)c(F)c3)c3ccoc23)c1 | 3.47% (inactive)
CC(=O)Nc1cccc(-c2cc(NC(C)=O)c3ncc(-c4ccccc4)n3c2)c1 | 18.3% (inactive)
Cc1ccccc1Cn1c(C)c(C(=O)NCc2cccc(C(F)(F)F)c2)sc1=O | -7.14% (inactive)
NC(Cc1ccccc1)c1csc(Nc2cc(Oc3ccccc3)ncn2)n1 (centres undefined) | -3.02% (inactive)
CCOC(=O)c1ccc(N/C(=N/S(=O)(=O)c2ccccc2)c2ccccc2)cc1 | -4.64% (inactive)
CN(Cc1ccccc1)C(=O)CCC1CCN(C(=O)c2ccco2)CC1 | 132% (active)
COC(=O)c1ccc(NCC(=O)c2ccccc2)cc1 | 3.71% (inactive)
O=c1[nH]c(=O)n(Cc2ccco2)c2c1C(C(F)(F)F)(C(F)(F)F)N=C(c1ccco1)N2 | 51.3% (active)
Cc1nc2c(OCc3ccc(Cl)cc3Cl)cccn2c1N(C)CC1CC1 | -14% (inactive)
CCCCC[C@@H]1C=C(C(=O)OCC)[C@H](c2ccccc2)N1S(=O)(=O)c1ccc(C)cc1 | 3.46% (inactive)
O=C(NCc1cccnc1)Nc1ccccc1F | 20.3% (inactive)
Cc1ccc(NC(=O)Cn2nnc(C(=O)NCc3ccco3)c2N)c(C)c1 | -2.06% (inactive)
CC(C)N=C1CCCC1C(=S)SSC(=S)C1CCCC1=NC(C)C (centres undefined) | 0.152% (inactive)
COCC(=O)Nc1c(I)c(C(=O)NCC(O)CO)c(I)c(C(=O)N(C)CC(O)CO)c1I (centres undefined) | -1.59% (inactive)
CCCCN(C=O)c1c(CC)nc2c(OCCC3CCCCC3)cccn12 | -3.38% (inactive)
COc1ccc(CC(N)c2csc(NC(=O)Nc3ccc(C(C)C)cc3)n2)cc1 (centres undefined) | -7.74% (inactive)
Cc1ccc(-c2cnc(C(O)c3cc(Cl)cc(Cl)c3)[nH]2)cc1 (centres undefined) | -6.84% (inactive)
CC(=O)Nc1cc(-c2ccccc2F)cn2c(-c3cccc(C(F)(F)F)c3)cnc12 | -25.4% (inactive)
CN(C)CCNC(=O)c1ccc(-c2cn3c(-c4ccc(Oc5ccccc5)cc4)cnc3cn2)cc1 | 1.97% (inactive)
CC(=O)Oc1ccc(Cn2c(C)c(C(=O)NCc3ccc(C#N)cc3)sc2=O)cc1 | 1.95% (inactive)
COc1ccc(OC)c(NC(=O)C2(C)CCN2C(=O)Cc2ccccc2)c1 (centres undefined) | 2.75% (inactive)
COc1ccc(-c2cc(NC(C)=O)c3ncc(-c4cc(OC)c(OC)c(OC)c4)n3c2)cn1 | -2.19% (inactive)
CCOc1ccc(CCN2C(=S)N([C@@H](CC(C)C)CN3CCC[C@@H]3CN3C(=S)NC[C@@H]3Cc3ccc(O)cc3)C[C@@H]2Cc2ccc(O)cc2)cc1 | 1.22% (inactive)
COc1ccc(-c2nc3cnccn3c2NC2CCCCC2)cc1-c1cccc(Cl)c1 | 51.8% (active)
CCC(CO)Oc1cc(NC(=O)c2cccc3ccccc23)c2ncn(C(C)C)c2c1 (centres undefined) | 1.25% (inactive)
CC(C)n1cnc2c(NCc3ccccc3)cc(OCC3CCN(C)CC3)cc21 | 78.2% (active)
CCOC(=O)c1ccc(Nc2cc3ccccc3c(=O)[nH]2)cc1 | 9.05% (inactive)

Compound | inhibition
FC(F)(F)c1nnc2c3ccccc3c(Cl)nn12 | 78.3% (active)
O=C(Nc1cccc(-n2cnnn2)c1)c1cccnc1 | 1.28% (inactive)
CN(C)C(=O)c1cccc(-c2cnc3sc(NCc4ccc5c(c4)OCO5)nn23)c1 | -12% (inactive)
COc1cccc(CNC(=O)c2nnn(CC(=O)Nc3cc(C)ccc3C)c2N)c1 | 9.65% (inactive)
CC(C)=CCc1ccc(O)c(=O)cc1C(C)C | 114% (active)
CCc1nn(-c2cc(Oc3cccc4ccccc34)nc(-c3ccccc3)n2)c(N)c1C#N | 53.3% (active)
COc1ccc(-c2cc(-c3ccc(N)cc3)nc(N)c2C#N)cc1OC | -0.12% (inactive)
CC(C)(C)CC(=O)Nc1nc(C(N)Cc2ccc(C(F)(F)F)cc2)cs1 (centres undefined) | -2.15% (inactive)
COc1ccc(CC(N)c2csc(NC(=O)Cc3ccccc3)n2)cc1 (centres undefined) | -11.3% (inactive)
COC(=O)c1cc(S(=O)(=O)N2CCN(c3cc(C)ccc3C)CC2)c[nH]1 | 51.4% (active)
COc1ccc(C(CNC(=O)COc2ccccc2OC)N2CCCCC2)cc1 (centres undefined) | -2.23% (inactive)
COc1cccc(-c2cnc(OC(C)(C)C)nc2OC(C)(C)C)c1 | -0.006% (inactive)
CC(C)(C)Oc1ncc(Br)c(OC(C)(C)C)n1 | 61.1% (active)
CC1(Oc2ccccc2-c2ccno2)CCN(Cc2ccc(-c3ccccc3)o2)C1 (centres undefined) | 4.47% (inactive)
O=C(CN1C(=O)c2cccc3cccc1c23)Nc1ccccc1 | 2.82% (inactive)
COc1ccc(-c2nc3cnccn3c2NC(C)(C)CC(C)(C)C)cc1O | -5.81% (inactive)
CN(C)C(=O)c1cc(Br)ccc1Cl | 102% (active)
CCOCC(=O)Nc1cc(OC)c(Cl)cc1OC | -3.02% (inactive)
COc1cc(NC(=O)c2ccc(-c3csc(C)n3)cc2)c(OC)cc1Cl | 64% (active)
CCCOc1ccc(F)cc1-c1cc(C(=O)NCc2ccc(F)cc2)[nH]n1 | 14.3% (inactive)
COc1ccc(CC(N)c2csc(NC(=O)NC(c3ccccc3)c3ccccc3)n2)cc1 (centres undefined) | 2.09% (inactive)
Cc1ccc(Cc2cnc(N)s2)o1 | -1.08% (inactive)
CCOC(=O)[C@H]1Nc2ccc(Cl)cc2[C@@H]2[C@H]1C1CC(c3ccccc31)N2C(=O)OCc1ccccc1 (some centres undefined) | 2.38% (inactive)
COc1ccc(N/C=C(\C2OC(=O)c3ccccc32)[N+](=O)[O-])cc1 (centres undefined) | 50.1% (active)
Cc1cccc(C(=O)NC2CCN(CC(=O)Nc3cccc(Cl)c3)CC2)c1 | -0.446% (inactive)
CC12CCC(=O)C=C1CCC1C2C(O)CC2(C)C1CCC2(O)C(O)CO (centres undefined) | 24% (inactive)
COc1ccc(-c2ccc(CN3C(CC(C)C)C(=O)N(Cc4cn(CC5CCCCC5)nn4)CCS3(=O)=O)cc2)cn1 (centres undefined) | -4.05% (inactive)
